Out of some 96,000 compounds screened, about 20,000 (21%) were called active.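 The calls were made as follows: active = CYP2C19 inhibition above a set limit at 5 µM in the primary screen (cut at about 50% in these data); inactive = the rest.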 These entries were drawn from the full list.
target: Cytochrome P450 2C19 (Homo sapiens) (UniProt P33261); assay: blockers of cytochrome P450 2C19 activity – biochemical, luminescence, ADME assay, primary screen (AID 778); conditions: CYP2C19 Supersomes, luciferin-H EGE luminescence, 30 min; at 5 µM; stronger effect = higher value;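 also: plate controls were negative control wells for no effect and 2.5 mM tranylcypromine positive control for full effect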
Sequence (P33261 whole entry, looked up): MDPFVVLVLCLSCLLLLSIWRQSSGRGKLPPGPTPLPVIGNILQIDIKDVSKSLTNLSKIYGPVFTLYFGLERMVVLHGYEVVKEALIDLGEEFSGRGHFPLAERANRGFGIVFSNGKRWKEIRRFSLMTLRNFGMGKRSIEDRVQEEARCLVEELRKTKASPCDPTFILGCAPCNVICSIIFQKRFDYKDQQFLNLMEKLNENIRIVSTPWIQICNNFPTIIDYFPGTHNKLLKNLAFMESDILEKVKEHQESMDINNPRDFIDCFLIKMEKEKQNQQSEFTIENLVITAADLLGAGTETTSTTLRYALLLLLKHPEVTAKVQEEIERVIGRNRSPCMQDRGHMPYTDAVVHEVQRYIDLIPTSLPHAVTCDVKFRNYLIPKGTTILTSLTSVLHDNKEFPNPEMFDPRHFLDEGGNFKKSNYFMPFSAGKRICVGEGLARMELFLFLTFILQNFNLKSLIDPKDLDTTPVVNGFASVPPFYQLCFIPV

inhibition, inactive:
O=c1cc(O)nc(SCc2ccccc2Cl)[nH]1 1.2%
Cc1ccc(-c2noc(CC(c3ccccc3)c3ccccc3)n2)cc1 19.9%
Cc1ccc2nc(-c3ccc(SCC(=O)Nc4cc(C)on4)nc3)[nH]c2c1 -9.6%
O=C1CC(N2CCN(C(c3ccccc3)c3ccccc3)CC2)C(=O)N1 (configuration not stated) 8.8%
Cc1ccc2nc(NCCCNC(=O)c3cnccn3)c(C#N)cc2c1 17.1%
COC(=O)c1c(C)c(C)nc(N)c1C#N -7.3%
Cc1ccc2cc3cc(C(=O)N4CCCCCC4)oc3nc2c1 19.1%
Cc1ccc(S(=O)(=O)n2nc(OC(=O)C(C)(C)C)cc2N)cc1 21.6%
Cc1nn(-c2cc(Cl)ccc2N)c(=O)c2ccccc12 8.7%
NC(=NC(=O)c1ccccc1)N1CCOCC1 12%
O=c1cccc(-c2ccc(Br)cc2)o1 -9.6%
C/C(=C\C(=O)c1ccc(Br)cc1)N1CCCCC1 7.2%
CCC(=O)N1c2ccc(S(=O)(=O)CCC(=O)N3CCN(c4ccccc4)CC3)cc2CC1C (configuration not stated) 26.2%
CCC1=C/C(=C\c2ccc3c(c2)OCO3)C(=O)S1 43.8%
COc1ccc(Br)cc1S(=O)(=O)N1CCN=C1C 40.3%
CC(C)CNC(=O)COC(=O)/C=C/c1ccccc1[N+](=O)[O-] 2.4%
Cc1cc(C)cc(NS(=O)(=O)c2ccc(Oc3ncc(C(F)(F)F)cc3Cl)cc2)c1 9.5%
O=C(COc1ccc(F)cc1)N(CC1=CCS(=O)(=O)C1)c1ccccc1 -5.1%
CCOC(=O)CC1=CC(=O)Nc2ccccc2N1 12.4%
CCN(CC)S(=O)(=O)c1ccc2nc(COC(=O)c3n[nH]c4ccccc34)[nH]c2c1 9.5%
COc1cccc(OC)c1C(=O)Nc1nnc(C(C)C)s1 -6.4%
O=C(CN(CC1CCCO1)C(=O)CNS(=O)(=O)c1ccccc1)NCc1ccccc1 (configuration not stated) 4.5%
CCCCc1cc(=O)oc2cc(C)cc(OCc3nn[nH]n3)c12 11.2%
O=C(Nc1nccs1)C1CCN(S(=O)(=O)c2ccc(Cl)c(C(F)(F)F)c2)CC1 36.3%
N#CC1=C(N)Oc2n[nH]c(CSc3ccccc3)c2C12C(=O)Nc1ccccc12 (configuration not stated) 0.5%
CC(C)OCCCNC(=O)CNC(=O)c1cccs1 14%
CCc1nc(Nc2ccc3nccnc3c2)c2oc3ccccc3c2n1 -11.6%
CC1(C)CC(=O)C=C(NCc2ccncc2)C1 31.5%
COc1ccc(C(=O)OCC(=O)NCC2CCCCC2)cc1S(=O)(=O)N1CCCc2ccccc21 -0.1%
Cn1c2c(c(=O)n(C)c1=O)C(c1cccc([N+](=O)[O-])c1)Nc1ccccc1O2 (configuration not stated) 18.9%
Cc1cccc(N(CC(=O)N2CCOCC2)S(C)(=O)=O)c1 3.3%
Cc1ccc(N(CC(=O)Nc2cc(C)cc(C)c2)S(=O)(=O)c2cccc3nonc23)cc1 14.2%
O=C(NC(=O)c1ccc(Cl)c(Cl)c1)OC1CCS(=O)(=O)C1 (configuration not stated) -14.2%
O=C(NCc1ccco1)c1cnn2c(C(F)(F)F)cc(-c3ccco3)nc12 20.3%
Cc1cn(COC/C=C/c2ccccc2)c(=O)[nH]c1=O 24.1%
CCN(CC)C(=O)CSc1nnc(-c2cnccn2)n1-c1ccc(C)cc1 -1.8%
COc1ccc(CN2CN(C(C)C)CSC2=S)cc1 8.5%
CCC(=O)N(Cc1ccccc1)c1ccccn1 -5.8%
Cc1cc(C)nc(N2C(=O)CC(Cc3ccccc3)C2=O)n1 (configuration not stated) 15.5%
CN1CCN(S(=O)(=O)c2ccc(NC(=O)c3ccco3)cc2)CC1 -15.6%
Cc1ccc(NC(=O)CCNS(=O)(=O)c2ccc3c(c2)oc(=O)n3C)cc1C 8%
O=c1[nH][nH]c(=O)c2cc(N3CCCC3)ccc12 0.9%
FC(F)(F)c1cccc(Nc2ncnc3ccccc23)c1 44.1%
O=C(O)CN1C(=O)CC(Cc2ccccc2)C1=O (configuration not stated) -1%
CCOC(=O)c1c(NC(C)=O)sc2c(O)c(Br)ccc12 3.8%
CC(=O)OC(C(=O)NC1CCCCC1)c1ccccc1 (configuration not stated) 20.2%
CC(Oc1ccc(Cl)cc1)C(=O)Nc1ncccn1 (configuration not stated) 30%
N#Cc1c(N)n(CCOC(=O)c2ccc(Cl)cc2)c2nc3ccccc3nc12 29.4%
Clc1cccc(N=C2NN=C(c3ccc4c(c3)OCCO4)CS2)c1 24.7%
COc1ccc(C(=O)CN2C(=O)NC(C)(c3ccc(C)cc3)C2=O)cc1OC (configuration not stated) 1.3%
CC1CCC(N2CC(=O)N(Cc3ccc4c(c3)OCO4)C(c3ccc(F)cc3)C2=O)CC1 (configuration not stated) 20.3%
Cc1nn(C(C)CC(=O)O)c(C)c1C (configuration not stated) 6.7%
N/C(=N\OC(=O)CCC1CCCCC1)c1ccccn1 5.1%
CCOc1cc2[nH]c(=S)n(CCN3CCCCC3C)c(=O)c2cc1OCC (configuration not stated) 2.3%
CCNS(=O)(=O)c1ccc(NC(=O)Nc2cccc(C(F)(F)F)c2)cc1 1.1%
CN(C)C(=O)c1cc(Br)ccc1Cl 4%
Cc1nc(NC(=O)c2cccc(Cl)c2)sc1-c1csc(Nc2cccc(Cl)c2)n1 -18.9%
CCCCSc1[nH]c(=O)c(C(=O)OCC)cc1C#N 3.8%
CCOC(=O)c1c(NC(=O)c2ccc(N3CCOCC3)c([N+](=O)[O-])c2)sc(C)c1C 2.9%
CC(C)c1ccc(N2CCN(C(=O)c3ccccc3NC(=O)/C=C(\C(=O)O)c3ccccc3)CC2)cc1 21.7%
Cc1nc(NC(CC(C)C)C(=O)O)c2nc(C)oc2n1 (configuration not stated) -8.5%
Cc1c(C(=O)NCc2ccccc2)cnn1-c1ccccc1 11.5%
CCNc1nc(N)nc(-c2cc(Cl)ccc2OC)n1 24.4%
Cc1ccc(SCc2cc(=O)[nH]c(N3CCCCC3)n2)cc1 30.5%
CC(C)CCNC(=O)CN(C(=O)Cn1nnc(-c2ccc(F)cc2)n1)C1CCCC1 17.8%
CC1CCCC(C)N1CCCNC(=O)c1cc2c(=O)n(C)c3ccccc3c2n1C (configuration not stated) -9.2%
Cc1cc(NC(=O)/C=C/C(=O)N(c2ccccc2C)C(C(=O)NC2CCCC2)c2ccc(F)cc2)no1 (configuration not stated) 10.8%
COc1ccc2c(c1OC)C(=O)OC2c1c(O)nc(SC)n(-c2ccccc2)c1=O (configuration not stated) -15.5%
Cc1ccc(C(=O)COc2cccc(NC(=O)c3ccco3)c2)cc1 32.7%
CCOC(=O)c1c(N)c(C#N)nn1-c1ccccc1C(=O)OC 25.3%
CS(=O)(=O)c1ccc2c(c1)SC1=NC(=O)/C(=C/c3ccco3)C(=N)N12 8.6%
CCCCNC(=O)c1onc(CSc2cccc(OC)c2)c1C(=O)O 12.9%
COc1ccc(NC(=O)c2c(SC)nsc2SC)cc1 7.1%
CS(=O)(=O)c1sc2nc(-c3ccccc3)cc(-c3ccccc3)c2c1N -2.6%
Fc1ccc2nc(-c3ccccc3)nc(SCc3nnc(-c4ccccc4)o3)c2c1 3.2%
CCOC(=O)Nc1ccc2c(c1)N(C(=O)CN1CCN3CCCC3C1)c1ccccc1CC2 (configuration not stated) 18.2%
CC(=O)Nn1cc2c(=O)n(C)c(=O)n(C)c2c1 -4.8%
Cc1ccc(C(=O)CS(C)(=O)=O)cc1 1%
CCCC(=O)N1CCc2[nH]c3ccccc3c2C1 25.3%
COC(=O)N1CN(C(=O)OC)CN(C(=O)OC)C1 -10.2%
CCOC(=O)C(=CNc1cccc(C)n1)C(=O)OCC 8.8%

inhibition, active:
CSc1cccc(NC(=O)CSc2ccccc2)c1 83.5%
Cc1cccc(N2CC(C)Cn3c2nc2c3c(=O)n(CC(=O)OCc3ccccc3)c(=O)n2C)c1 (configuration not stated) 66.5%
COc1ccc(C2C(C#N)=C(N)Oc3cc(N)ccc32)cc1OC (configuration not stated) 74.9%
CCOC(=O)CN(C(=O)CN1CCOCC1)c1ccc(Br)cc1 64.6%
COc1ccc(Cl)cc1NC(=O)C1CC(=O)N(c2ccc(F)cc2)C1 (configuration not stated) 74.3%
O=C(CCn1c(SCC(=O)c2ccccc2)nc2ccccc2c1=O)NCc1ccc(F)cc1 60.5%
O=C(CN1CCN(c2ccccc2F)CC1)c1ccc2c(c1)OCO2 67.3%
Cc1ccc(-n2c(Cc3cccs3)nnc2SCC(=O)OC(C)C)cc1 98.1%
C=CCNC(=O)c1sc(SC)cc1-c1ccc(Cl)cc1 83.9%
CC1=C(C(=O)OCc2ccccc2)C(c2ccco2)n2ncnc2N1 (configuration not stated) 90.2%
C=CCn1c(SCC(=O)Nc2nc3ccccc3s2)nnc1-c1ccccc1O 54.6%
CCCn1nnnc1NC(=O)COc1ccc(Cl)cc1C 70.2%
COc1ccccc1NC1=NC(c2ccc(Cl)cc2)N=C(N)N1 (configuration not stated) 92.6%
Cc1ccccc1CN1CCN(C(=O)c2cccc(F)c2)CC1 98.4%
Cc1noc(C)c1S(=O)(=O)N1CCCC(C(=O)Nc2nccs2)C1 (configuration not stated) 78.8%
Cc1c(C(=O)CN2CCOCC2)[nH]c2ccccc12 56%
COc1ccc(C(=O)NC(=S)Nc2ccccc2N2CCN(S(C)(=O)=O)CC2)cc1OC 75.2%
CC(Sc1nc2ccccc2c(=O)n1Cc1ccco1)C(=O)c1ccccc1 (configuration not stated) 74.1%
Cc1ccc(CNC(=O)CCCNC(=O)c2ccc(Cl)cc2)n1C 60.2%
COc1ccc(-c2nnn(Cc3nc(N)nc(N4CCCCC4)n3)n2)cc1 65.2%
CC(=O)N1CC2(C)CN(C(C)=O)CC(C)(C1)C2=O 79.3%
